The panel holds about 83,000 compounds, 20% with a hit somewhere; the sample as a whole holds those more often.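 48-hour exposure, single concentration, 96-well plates; percent growth endpoint where 0 means no net growth. Active: below 10.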 Values without a mark were called inactive. Calls of active or inactive are those of the source.
Legend:
Assay in all cases: NCI-60 one-dose screen, 48 h (100 = growth as untreated, 0 = no growth, -100 = all killed)
Conditions in all cases: 10 µM unless noted
MOLT-4 leukemia = test system: MOLT-4 leukemia
SR leukemia = test system: SR leukemia
RPMI-8226 leukemia = test system: RPMI-8226 leukemia
OVCAR-8 ovarian = test system: OVCAR-8 ovarian
OVCAR-5 ovarian = test system: OVCAR-5 ovarian
OVCAR-4 ovarian = test system: OVCAR-4 ovarian
SK-OV-3 ovarian = test system: SK-OV-3 ovarian
IGROV1 ovarian = test system: IGROV1 ovarian
OVCAR-3 ovarian = test system: OVCAR-3 ovarian
HS 578T breast = test system: HS 578T breast
NCI/ADR-RES ovarian = test system: NCI/ADR-RES ovarian
T-47D breast = test system: T-47D breast
BT-549 breast = test system: BT-549 breast
MDA-MB-435 melanoma = test system: MDA-MB-435 melanoma
SW-620 colon = test system: SW-620 colon
MCF7 breast = test system: MCF7 breast
HCT-116 colon = test system: HCT-116 colon
HCC-2998 colon = test system: HCC-2998 colon
KM12 colon = test system: KM12 colon

Structure (SMILES) | growth (MOLT-4 leukemia) | growth (SR leukemia) | growth (RPMI-8226 leukemia) | growth (OVCAR-8 ovarian) | growth (OVCAR-5 ovarian) | growth (OVCAR-4 ovarian) | growth (SK-OV-3 ovarian) | growth (IGROV1 ovarian) | growth (OVCAR-3 ovarian) | growth (HS 578T breast) | growth (NCI/ADR-RES ovarian) | growth (T-47D breast) | growth (BT-549 breast) | growth (MDA-MB-435 melanoma) | growth (SW-620 colon) | growth (MCF7 breast) | growth (HCT-116 colon) | growth (HCC-2998 colon) | growth (KM12 colon)
COc1ccc(C(O)(C(=O)O)c2ccc(OC)cc2)cc1 | 87.1% | 102% | 78.2% | 93.3% | 103% | 97.8% | 99.1% | 87.5% | 106% | 94.6% | 97.8% | 76.4% | 106% | 102% | 95.2% | 88.6% | 83.2% | 90.6% | 87.7%
COP(=O)(OC)C(O)c1ccc(Cl)cc1 (centres undefined) | 119% | 96.1% | 104% | 108% | 112% | 104% | 111% | 103% | 94.7% | 94.1% | 96.9% | 114% | 94.1% | 100% | 101% | 98.4% | 94.7% | 98.9% | 90%
CN(C)C(=O)Oc1ccccc1-c1ccccc1 | 89.9% | 103% | 104% | 100% | 109% | 128% | 100% | 113% | 108% | 113% | 102% | 93.3% | 90.7% | 112% | 109% | 105% | 111% | 96.1% | 103%
C/C(Cc1ccc(Cl)cc1)=C(\c1ccc(OCCN2CCOCC2)cc1)c1ccc(OC(=O)Cc2ccccc2)cc1 | 94.8% | 87.1% | 84% | 92% | 91.1% | 101% | 109% | 86.4% | 101% | 99.1% | 98.7% | 66% | 96.9% | 98.6% | 96.5% | 69.4% | 86.1% | 91.3% | 98%
C=CC[PH+](c1ccccc1)c1ccccc1.C=CC[PH+](c1ccccc1)c1ccccc1.[Cl][Pt][Cl] | 7.63% (active) | 1.56% (active) | -12.1% (active) | 20% | 96.1% | 39.7% | 99.1% | -17.4% (active) | -9.31% (active) | 55.8% | 97% | 0.0943% (active) | 78% | 64.9% | 2.38% (active) | 31.9% | 3.92% (active) | 94.9% | 77.8%
COc1cc(C=Nc2cccc(Br)c2)ccc1N(CCCl)CCCl | 64.2% | 44.1% | 86.2% | 81.6% | 85.6% | 93.6% | 71.3% | 96.3% | 80.8% | 150% | 80.7% | 91.3% | 85.5% | 103% | 74.5% | 66.6% | 87% | 60.1% | 40.6%
CC(=O)OC1C(OC/C2=C/C3[C@@H](C(C)C)CC=C(C)[C@@H]3CC(OC(=O)/C=C/c3cn(C)cn3)[C@]3(C)C=C[C@@]2(O)O3)OCC(O)C1O (some centres undefined) | 35.8% | 24.8% | 4.84% (active) | 32.7% | 49.4% | 43% | 11.9% | 33.6% | 15.3% | 21.8% | 80.8% | 23% | -14.3% (active) | -52.3% (active) | 35.8% | 13.5% | 4.11% (active) | -44.1% (active) | 14.1%
COc1cc2c(cc1OCCCn1c(-c3ccccn3)nc3ccccc31)N=C[C@@H]1CCCN1C2=O | 8.22% (active) | 3.55% (active) | -37.5% (active) | 25.5% | 2.58% (active) | 15.6% | 30.8% | -62.3% (active) | 2.94% (active) | -2.53% (active) | 3.97% (active) | 35.4% | -17.1% (active) | -23.6% (active) | 0.272% (active) | 1.32% (active) | -14.4% (active) | 2.04% (active) | -31.7% (active)
COc1ccc(/C(C)=C(\c2ccc(OCCN3CCOCC3)cc2)c2ccc(OC(=O)Cc3ccccc3)cc2)cc1 | 104% | 112% | 84.6% | 100% | 104% | 106% | 97.6% | 113% | 101% | 110% | 102% | 65.4% | 108% | 107% | 111% | 71.7% | 104% | 102% | 103%
O=C(O)c1c(Cl)n(Cc2ccc(O)cc2)c2ccc(O)cc12 | 109% | 106% | 70.9% | 103% | 92.4% | 104% | 115% | 63.4% | 93.9% | 102% | 118% | 118% | 99.4% | 87% | 101% | 101% | 95% | 119% | 107%
C[C@]12CC[C@H]3[C@@H](C[C@@H]4SC(Nc5ccccc5)=N[C@@]45CC(O)CC[C@]35C)[C@@H]1CCC2O (some centres undefined) | 6.79% (active) | 8.06% (active) | -32.3% (active) | -8.95% (active) | 92.2% | 64.1% | 89.6% | 11.2% | -31.6% (active) | 3.65% (active) | 36.3% | 16.3% | 19.2% | 3.47% (active) | -19.4% (active) | 29.2% | -81.5% (active) | 98.2% | 15.6%
CN(C)C(=O)Oc1ccc(Br)cc1 | 102% | 100% | 106% | 106% | 106% | 97.7% | 95.8% | 96.7% | 106% | 115% | 106% | 92.4% | 103% | 104% | 109% | 88.7% | 103% | 108% | 101%
O=C(O)C(Cl)(Cl)C(F)(F)F | 112% | 122% | 108% | 112% | 103% | 104% | 110% | 104% | 101% | 95.9% | 102% | 106% | 96.9% | 97.7% | 94.7% | 99.6% | 105% | 99.9% | 102%
CCCCNC(c1ccc(Cl)cc1)C(O)c1ccc(Cl)cc1 (centres undefined) | 9.52% (active) | -34.2% (active) | -15.1% (active) | 49% | 56% | 65.9% | 79.6% | 27% | 55.6% | 64.2% | 40.9% | 46.4% | 80.6% | 21.4% | 2.85% (active) | 3.13% (active) | 5.84% (active) | -55.7% (active) | 21.6%
C[C@]12CCc3sc(NCCc4ccccc4)nc3C1=CC[C@@H]1[C@@H]2CC[C@]2(C)C(=O)CC[C@@H]12 | 4.71% (active) | 0.916% (active) | -5.28% (active) | 72.1% | 100% | 74.2% | 112% | 88% | 6.41% (active) | 75.5% | 70.2% | 75.2% | 60.4% | 58.1% | 35.3% | 20.4% | 21.2% | 106% | 74.7%
CC[S][Hg][Cl] | 109% | 98.1% | 114% | 102% | 116% | 122% | 110% | 112% | 109% | 106% | 106% | 122% | 111% | 98.7% | 106% | 93.3% | 106% | 111% | 107%
